# Reference: PubChem BioAssay (NCATS)
# Where “and” joins values, the source holds several entries; their conditions need not be identical. Equal values may be shown once. Records with an inconclusive call do not appear. Entries that show only a call come without a potency. A number with no mark means an inactive call. Calls of active or inactive are those of the source. The call rests on the fitted dose curve; in most records, active means well fitted curve in the direction sought with a large enough effect; inconclusive means small, poorly fitted or top-dose-only effect, or another doubt; inactive means no such curve, though single readings can be large; an effect the other way counts as inactive or inconclusive.
# What was measured:
# [1] = system: MKL-1; experiment: qHTS assay to identify novel small-molecules to repurpose for Merkel cell carcinoma treatment (AID 1296009); details: MCC and control cell lines, CellTiter-Glo viability, 72 h; series mostly up to 46 µM; further: nearly all actives have a fitted effect of over 60% in size
# Method in brief: (§1)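 Cells were incubated with compound for 72 hr at 37 degree celsius before CellTiter-Glo addition. Luminescence was normalized with no-cell wells as full cytotoxicity and DMSO as baseline.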
# [2] = system: MKL-2; experiment: as above; details: MCC and control cell lines, CellTiter-Glo viability, 72 h; series mostly up to 46 µM
# Method in brief: as §1
# [3] = system: C33A; experiment: Primary qHTS to identify gynecologic anti-cancer compounds using libraries of approved drugs and bioactive compounds (AID 1345084); details: Gynecologic cancer cell panel viability, ATPlite luminescence, 48 h; series mostly up to 57.5 µM; further: nearly all actives have a fitted effect of over 55% in size
# Method in brief: (§2)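 In this quantitative HTS, cell killing is estimated from loss of ATP-dependent luciferase light. Cells see five compound concentrations over a 48 h exposure.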
# [4] = system: CAOV3; experiment: as above; details: Gynecologic cancer cell panel viability, ATPlite luminescence, 48 h; series mostly up to 57.5 µM
# Method in brief: as §2
# [5] = system: CASKI; experiment: as above; details: Gynecologic cancer cell panel viability, ATPlite luminescence, 48 h; series mostly up to 57.5 µM
# Method in brief: as §2
# [6] = system: Es-2; experiment: as above; details: Gynecologic cancer cell panel viability, ATPlite luminescence, 48 h; series mostly up to 57.5 µM
# Method in brief: as §2
# [7] = system: Hek293T; experiment: as above; details: Gynecologic cancer cell panel viability, ATPlite luminescence, 48 h, control line for the selectivity index; series mostly up to 57.5 µM
# Method in brief: as §2
# [8] = system: JEG-3; experiment: as above; details: Gynecologic cancer cell panel viability, ATPlite luminescence, 48 h; series mostly up to 57.5 µM
# Method in brief: as §2
# [9] = system: OV90; experiment: as above; details: Gynecologic cancer cell panel viability, ATPlite luminescence, 48 h; series mostly up to 57.5 µM
# Method in brief: as §2
# [10] = system: PA-1; experiment: as above; details: Gynecologic cancer cell panel viability, ATPlite luminescence, 48 h; series mostly up to 57.5 µM
# Method in brief: as §2
# [11] = system: SKOV3; experiment: as above; details: Gynecologic cancer cell panel viability, ATPlite luminescence, 48 h; series mostly up to 57.5 µM
# Method in brief: as §2
# [12] = system: Tov-21-G; experiment: as above; details: Gynecologic cancer cell panel viability, ATPlite luminescence, 48 h; series mostly up to 57.5 µM
# Method in brief: as §2
# [13] = system: Tov112D; experiment: as above; details: Gynecologic cancer cell panel viability, ATPlite luminescence, 48 h; series mostly up to 57.5 µM
# Method in brief: as §2
# [14] = system: UISO; experiment: qHTS assay to identify novel small-molecules to repurpose for Merkel cell carcinoma treatment (AID 1296009); details: MCC and control cell lines, CellTiter-Glo viability, 72 h; series mostly up to 46 µM; further: nearly all actives have a fitted effect of over 60% in size
# Method in brief: as §1
# [15] = system: WaGa; experiment: as above; details: MCC and control cell lines, CellTiter-Glo viability, 72 h; series mostly up to 46 µM
# Method in brief: as §1
# [16] = system: HeLa; experiment: Primary qHTS to identify gynecologic anti-cancer compounds using libraries of approved drugs and bioactive compounds (AID 1345084); details: Gynecologic cancer cell panel viability, ATPlite luminescence, 48 h; series mostly up to 57.5 µM; further: nearly all actives have a fitted effect of over 55% in size
# Method in brief: as §2
# [17] = Drug repurposing screens with cells derived from glioblastoma tumor samples (AID 1345199); details: GBM patient neurospheres viability, ATP luminescence, 48 h; further: nearly all actives have a fitted effect of over 40% in size
# Method in brief: (§3)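 Four patient lines of CD133+ GBM neurospheres were screened at several concentrations; hits were retested in those lines plus three slower-growing GBM lines, using 48-hour treatment and ATP-based viability.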
# [18] = system: astro; experiment: as above; details: viability, ATP luminescence, 48 h; series mostly up to 45.9 µM
# Method in brief: as §3
# [19] = system: NIH3T3; experiment: qHTS assay to identify novel small-molecules to repurpose for Merkel cell carcinoma treatment (AID 1296009); details: MCC and control cell lines, CellTiter-Glo viability, 72 h; at 44.8 µM (top of the series) unless noted; further: nearly all actives have a fitted effect of over 60% in size
# Method in brief: as §1
# [20] = qHTS assay to identify inhibitors of the type 1 interferon - major histocompatibility complex class I in skeletal muscle: Counter screen cell viability and HiBit confirmation (AID 1347412); details: iHSKM muscle cells + IFN-b, HiBiT or CellTiter-Glo, 24 h; further: nearly all actives have a fitted effect of over 60% in size
# Method in brief: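 Human myoblast knock-in line, 4.0 ng/ml IFN-beta stimulation, 24 h compound treatment. Endpoints: HiBiT lytic luminescence (HLA-B level) and CellTiter Glo (ATP). Dosing 12 concentrations, 3-fold steps, 46 uM highest final.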
# [21] = at 45.9 µM (top of the series), tumour line B
# [22] = at 45.9 µM (top of the series), tumour line D
# [23] = at 46 µM (top of the series), tumour line A
# [24] = at 46.1 µM (top of the series), tumour line C
# Potency means the concentration at half of the fitted maximal effect.
structure (smiles),measurement,setting,value
COC(=O)C1=C(C)NC(C)=C(C(=O)OCC(C)=O)C1c1ccccc1[N+](=O)[O-] (stereo not given),Potency,[1],21.1 µM (active)
same,Potency,[2],10.6 µM (active)
same,Potency,[3],inactive
same,Potency,[4],inactive
same,Potency,[5],inactive
same,Potency,[6],inactive
same,Potency,[7],inactive
same,Potency,[8],inactive
same,Potency,[9],inactive
same,Potency,[10],inactive
same,Potency,[11],inactive
same,Potency,[12],inactive
same,Potency,[13],inactive
Nc1cc(-c2ccncc2)c[nH]c1=O,Potency,[1],inactive
same,Potency,[14],inactive
same,Potency,[15],inactive
same,Potency,[3],inactive
same,Potency,[4],inactive
same,Potency,[5],inactive
same,Potency,[6],inactive
same,Potency,[16],inactive
same,Potency,[7],inactive
same,Potency,[8],inactive
same,Potency,[9],inactive
same,Potency,[10],inactive
same,Potency,[12],inactive
same,Potency,[13],inactive
same,"activity, negative = cell killing",[17]; [21],-15%
same,"activity, negative = cell killing",[17]; [22],3.16%
same,"activity, negative = cell killing",[17]; [23],-22.8%
same,"activity, negative = cell killing",[17]; [24],-16.3%
same,Potency,[18],inactive
Cc1[nH]cnc1CN1CCc2c(c3ccccc3n2C)C1=O,Potency,[1],inactive
same,Potency,[2],inactive
same,Potency,[14],inactive
same,Potency,[15],inactive
same,Potency,[3],inactive
same,Potency,[4],inactive
same,Potency,[5],inactive
same,Potency,[6],inactive
same,Potency,[16],inactive
same,Potency,[7],inactive
same,Potency,[8],inactive
same,Potency,[10],inactive
same,Potency,[11],inactive
same,Potency,[12],inactive
same,Potency,[13],inactive
same,"activity, negative = cell killing",[17]; [21],-8.52%
same,"activity, negative = cell killing",[17]; [22],-4.04%
same,"activity, negative = cell killing",[17]; [24],-28.6%
same,Potency,[17]; tumour line A,10 µM (active)
same,Potency,[18],inactive
CN(C)c1ccc(N=NS(=O)(=O)O)cc1,Potency,[1],5.12 µM (active)
same,Potency,[2],6.44 µM (active)
same,Potency,[15],40.7 µM (active)
same,Potency,[3],inactive
same,Potency,[5],inactive
same,Potency,[6],inactive
same,Potency,[16],inactive
same,Potency,[7],inactive
same,Potency,[12],inactive
same,"activity, negative = cell killing","[17]; at 91.6 µM (top of the series), tumour line B",-16.9%
N=C1N=C(N)c2cc3ccccc3cc21,Potency,[1],38.6 µM (active)
same,Potency,[2],24.3 µM (active)
same,Potency,[14],24.3 µM (active)
same,Potency,[5],31.6 µM (active)
same,Potency,[7],39.8 µM (active)
same,Potency,[10],35.5 µM (active)
same,Potency,[12],35.5 µM (active)
COc1ccc(-c2cc(=S)ss2)cc1,Potency,[1],26.6 µM (active)
same,outcome,[19],inactive
same,Potency,[3],inactive
same,Potency,[4],inactive
same,Potency,[5],inactive
same,Potency,[6],inactive
same,Potency,[16],inactive
same,Potency,[7],inactive
same,Potency,[8],inactive
same,Potency,[9],inactive
same,Potency,[10],inactive
same,Potency,[11],inactive
same,Potency,[12],inactive
same,Potency,[13],inactive
same,"activity, negative = cell killing",[17]; [21],-21.5%
same,"activity, negative = cell killing",[17]; [22],-22.3%
same,"activity, negative = cell killing",[17]; [24],-27.4%
same,Potency,[18],inactive
CN1CC(=O)N/C1=N/C(=O)Nc1cccc(Cl)c1,Potency,[1],inactive
same,Potency,[2],inactive
same,Potency,[14],inactive
same,Potency,[15],inactive
same,Potency,[3],inactive
same,Potency,[4],inactive
same,Potency,[5],inactive
same,Potency,[6],inactive
same,Potency,[16],inactive
same,Potency,[7],inactive
same,Potency,[8],inactive
same,Potency,[9],inactive
same,Potency,[10],inactive
same,Potency,[11],inactive
same,Potency,[12],inactive
same,Potency,[13],inactive
same,"activity, negative = cell killing",[17]; [21],-4.72% and 3.17%
same,"activity, negative = cell killing",[17]; [22],-5.4% and -21.8%
same,"activity, negative = cell killing",[17]; [24],-23.8% and 2.92%
same,Potency,[18],inactive
C/C(=N\O)c1ccc(OCC(=O)N2CCCCC2)cc1,Potency,[1],inactive
same,Potency,[2],inactive
same,Potency,[14],inactive
same,Potency,[15],inactive
same,Potency,[3],inactive
same,Potency,[4],inactive
same,Potency,[5],inactive
same,Potency,[16],inactive
same,Potency,[7],inactive
same,Potency,[10],inactive
same,Potency,[13],inactive
O=C1CN(/N=C/c2ccc([N+](=O)[O-])o2)C(=O)N1,outcome,[19],inactive
same,Potency,[15],23.7 µM (active)
same,Potency,[3],inactive
same,Potency,[4],inactive
same,Potency,[5],inactive
same,Potency,[6],inactive
same,Potency,[16],inactive
same,Potency,[10],inactive
same,Potency,[11],22.4 µM (active)
same,Potency,[12],inactive
same,Potency,[13],inactive
same,"activity, negative = cell killing",[17]; [21],-5.05%
same,"activity, negative = cell killing",[17]; [22],-3.4%
same,"activity, negative = cell killing",[17]; [23],-24.2%
same,"activity, negative = cell killing",[17]; [24],-8.71%
same,Potency,[18],inactive
CN(C)c1ccc(C(=C2C=CC(=[N+](C)C)C=C2)c2ccccc2)cc1,Potency,[1],0.0376 µM (active)
same,Potency,[2],0.0133 µM (active)
same,Potency,[14],0.0668 µM (active)
same,Potency,[3],2 µM (active)
same,Potency,[6],1.78 µM (active)
same,Potency,[16],2.51 µM (active)
same,Potency,[7],2.51 µM (active)
same,Potency,[9],11.2 µM (active)
same,Potency,[10],1.26 µM (active)
same,Potency,[11],1.12 µM (active)
same,Potency,[13],2 µM (active)
same,Potency,[20]; HiBiT,1.98 µM (active)
same,Potency,[20]; Viability,3.94 µM (active)
O=C(O)Cc1cccc(-c2cc(CCCCCCc3ccc(O[C@H]4O[C@H](CO)[C@@H](O)[C@H](O)[C@@H]4O)c(-c4cccc(CC(=O)O)c4)c3)ccc2O[C@H]2O[C@H](CO)[C@@H](O)[C@H](O)[C@@H]2O)c1,"activity change, negative = cytotoxicity",[1],6.03% [at 0.597 µM]
same,"activity change, negative = cytotoxicity",[2],5.84% [at 0.597 µM]
same,"activity change, negative = cytotoxicity",[14],19.7% [at 0.597 µM]
same,"activity change, negative = cytotoxicity",[15],8.43% [at 0.597 µM]
same,"activity change, negative = cytotoxicity",[3],-0.854% [at 0.462 µM]
same,"activity change, negative = cytotoxicity",[4],12.9% [at 0.462 µM]
same,"activity change, negative = cytotoxicity",[5],-1.06% [at 0.462 µM]
same,"activity change, negative = cytotoxicity",[6],2.88% [at 0.462 µM]
same,"activity change, negative = cytotoxicity",[16],7.81% [at 0.462 µM]
same,"activity change, negative = cytotoxicity",[7],0.655% [at 0.462 µM]
same,"activity change, negative = cytotoxicity",[8],24.2% [at 0.462 µM]
same,"activity change, negative = cytotoxicity",[9],11.3% [at 0.462 µM]
same,"activity change, negative = cytotoxicity",[10],22.2% [at 0.462 µM]
same,"activity change, negative = cytotoxicity",[12],4.72% [at 0.462 µM]
same,"activity change, negative = cytotoxicity",[13],13.8% [at 0.462 µM]
same,"activity, negative = cell killing",[17]; [21],-15%
same,"activity, negative = cell killing",[17]; [22],-11.6%
same,"activity, negative = cell killing",[17]; [23],-35.4%
same,"activity, negative = cell killing",[17]; [24],0.695%
same,Potency,[18],inactive
COc1cc(/C=C/C(=O)N2CCN(CC(=O)N3CCCC3)CC2)cc(OC)c1OC,outcome,[19],inactive
same,Potency,[3],inactive
same,Potency,[4],inactive
same,Potency,[5],inactive
same,Potency,[6],inactive
same,Potency,[16],inactive
same,Potency,[7],inactive
same,Potency,[8],inactive
same,Potency,[9],inactive
same,Potency,[10],inactive
same,Potency,[12],inactive
same,Potency,[13],inactive
same,"activity, negative = cell killing",[17]; [21],-11%
same,"activity, negative = cell killing",[17]; [22],-1.45%
same,"activity, negative = cell killing",[17]; [23],-40.7%
same,"activity, negative = cell killing",[17]; [24],-18.6%
Fc1ccc2[nH]c(CN3CCN(c4ccccn4)CC3)cc2c1,Potency,[3],inactive
same,Potency,[4],inactive
same,Potency,[5],inactive
same,Potency,[6],inactive
same,Potency,[16],inactive
same,Potency,[7],inactive
same,Potency,[8],inactive
same,Potency,[9],inactive
same,Potency,[10],inactive
same,Potency,[11],inactive
same,Potency,[12],inactive
same,Potency,[13],inactive
